What was measured:
[1] = molecular target: Sphingosine kinase 1 (Homo sapiens) (UniProt Q9NYA1); conditions: at 1 µM;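 further: mean SPHK1 inhibition value reported from the GSK PKIS kinase panel screen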
[2] = molecular target: T1, Sphingosine kinase 2 (Homo sapiens) (UniProt Q9NRA0); conditions: at 0.1 µM
T1 sequence (whole entry): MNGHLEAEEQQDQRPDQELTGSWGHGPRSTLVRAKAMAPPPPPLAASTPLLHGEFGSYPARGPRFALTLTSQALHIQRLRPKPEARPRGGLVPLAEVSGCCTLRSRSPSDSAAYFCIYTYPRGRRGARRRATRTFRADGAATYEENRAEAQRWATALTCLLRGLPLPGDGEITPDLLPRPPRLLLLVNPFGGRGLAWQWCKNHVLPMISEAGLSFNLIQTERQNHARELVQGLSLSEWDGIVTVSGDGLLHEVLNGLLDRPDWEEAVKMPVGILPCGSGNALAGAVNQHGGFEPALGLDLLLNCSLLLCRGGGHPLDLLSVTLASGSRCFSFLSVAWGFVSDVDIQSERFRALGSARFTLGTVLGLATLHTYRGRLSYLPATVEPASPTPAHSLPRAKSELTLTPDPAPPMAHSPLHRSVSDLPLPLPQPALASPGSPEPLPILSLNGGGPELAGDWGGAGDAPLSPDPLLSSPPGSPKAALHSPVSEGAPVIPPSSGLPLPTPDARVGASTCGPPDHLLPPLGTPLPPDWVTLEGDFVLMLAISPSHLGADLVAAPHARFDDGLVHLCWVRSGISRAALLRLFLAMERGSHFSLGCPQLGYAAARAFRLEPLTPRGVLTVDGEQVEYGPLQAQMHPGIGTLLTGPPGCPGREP

[3] = molecular target: T1, Sphingosine kinase 2 (Homo sapiens); conditions: at 1 µM
[4] = molecular target: Casein kinase II subunit alpha (Homo sapiens) (UniProt P68400); conditions: at 0.1 µM
Chain of Casein kinase II subunit alpha (Homo sapiens) (P68400 whole entry, looked up): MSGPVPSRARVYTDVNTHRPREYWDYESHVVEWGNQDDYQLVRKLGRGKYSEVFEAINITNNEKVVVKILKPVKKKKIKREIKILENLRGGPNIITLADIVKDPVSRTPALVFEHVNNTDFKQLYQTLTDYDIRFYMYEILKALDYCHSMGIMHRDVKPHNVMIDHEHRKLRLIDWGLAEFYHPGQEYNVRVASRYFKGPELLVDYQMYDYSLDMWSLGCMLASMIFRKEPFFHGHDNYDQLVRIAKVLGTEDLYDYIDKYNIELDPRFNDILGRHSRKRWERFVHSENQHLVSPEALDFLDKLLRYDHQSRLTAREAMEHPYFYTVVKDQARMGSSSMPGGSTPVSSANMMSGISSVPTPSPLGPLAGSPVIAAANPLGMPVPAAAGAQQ

[5] = molecular target: Casein kinase II subunit alpha (Homo sapiens) (UniProt P68400); conditions: at 1 µM
[6] = molecular target: T2, Inhibitor of nuclear factor kappa-B kinase subunit alpha (Homo sapiens) (UniProt O15111); conditions: at 0.1 µM
T2 sequence (whole entry): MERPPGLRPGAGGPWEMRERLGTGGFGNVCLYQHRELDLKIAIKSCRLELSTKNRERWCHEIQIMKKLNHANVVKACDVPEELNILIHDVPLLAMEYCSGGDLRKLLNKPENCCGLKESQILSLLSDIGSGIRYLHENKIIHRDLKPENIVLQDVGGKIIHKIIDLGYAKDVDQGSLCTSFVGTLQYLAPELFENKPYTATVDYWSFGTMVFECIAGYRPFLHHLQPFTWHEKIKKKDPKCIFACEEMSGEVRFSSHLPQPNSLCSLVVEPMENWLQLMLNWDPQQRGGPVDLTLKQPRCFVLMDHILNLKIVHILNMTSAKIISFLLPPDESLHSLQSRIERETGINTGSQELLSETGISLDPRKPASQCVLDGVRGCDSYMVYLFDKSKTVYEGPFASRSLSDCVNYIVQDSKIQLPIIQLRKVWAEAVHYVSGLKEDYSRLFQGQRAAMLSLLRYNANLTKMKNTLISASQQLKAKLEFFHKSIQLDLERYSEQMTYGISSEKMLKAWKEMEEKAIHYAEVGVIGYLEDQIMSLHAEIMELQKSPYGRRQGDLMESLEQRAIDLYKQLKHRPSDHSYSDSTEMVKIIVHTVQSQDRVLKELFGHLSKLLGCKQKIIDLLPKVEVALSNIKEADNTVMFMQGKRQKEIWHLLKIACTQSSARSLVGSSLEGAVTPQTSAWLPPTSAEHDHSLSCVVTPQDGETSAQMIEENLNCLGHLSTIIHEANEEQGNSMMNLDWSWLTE

[7] = molecular target: T2, Inhibitor of nuclear factor kappa-B kinase subunit alpha (Homo sapiens); conditions: at 1 µM
[8] = molecular target: T3, Inhibitor of nuclear factor kappa-B kinase subunit beta (Homo sapiens) (UniProt O14920); conditions: at 0.1 µM
T3 sequence (whole entry): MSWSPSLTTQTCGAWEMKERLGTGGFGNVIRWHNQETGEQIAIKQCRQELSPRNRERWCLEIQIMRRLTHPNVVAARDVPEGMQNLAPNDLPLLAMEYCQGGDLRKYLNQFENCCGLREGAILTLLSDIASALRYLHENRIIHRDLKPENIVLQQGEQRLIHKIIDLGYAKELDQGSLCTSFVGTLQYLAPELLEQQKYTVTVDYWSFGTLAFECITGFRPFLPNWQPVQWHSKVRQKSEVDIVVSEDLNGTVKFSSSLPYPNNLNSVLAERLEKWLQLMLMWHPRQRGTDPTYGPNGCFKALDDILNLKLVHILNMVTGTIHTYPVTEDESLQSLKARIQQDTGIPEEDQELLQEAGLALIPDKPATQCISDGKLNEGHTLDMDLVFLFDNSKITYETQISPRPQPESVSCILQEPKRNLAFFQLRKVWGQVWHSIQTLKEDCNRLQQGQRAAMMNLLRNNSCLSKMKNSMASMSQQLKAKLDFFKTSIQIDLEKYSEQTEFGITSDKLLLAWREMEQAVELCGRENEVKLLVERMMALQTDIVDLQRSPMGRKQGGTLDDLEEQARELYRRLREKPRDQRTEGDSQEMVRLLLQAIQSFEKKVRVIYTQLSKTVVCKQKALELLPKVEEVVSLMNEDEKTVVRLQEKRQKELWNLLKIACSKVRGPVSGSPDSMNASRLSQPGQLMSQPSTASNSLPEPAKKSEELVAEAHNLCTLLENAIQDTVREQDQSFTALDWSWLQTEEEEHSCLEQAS

[9] = molecular target: T3, Inhibitor of nuclear factor kappa-B kinase subunit beta (Homo sapiens); conditions: at 1 µM
[10] = molecular target: T4, Inhibitor of nuclear factor kappa-B kinase subunit epsilon (Homo sapiens) (UniProt Q14164); conditions: at 0.1 µM
T4 sequence (whole entry): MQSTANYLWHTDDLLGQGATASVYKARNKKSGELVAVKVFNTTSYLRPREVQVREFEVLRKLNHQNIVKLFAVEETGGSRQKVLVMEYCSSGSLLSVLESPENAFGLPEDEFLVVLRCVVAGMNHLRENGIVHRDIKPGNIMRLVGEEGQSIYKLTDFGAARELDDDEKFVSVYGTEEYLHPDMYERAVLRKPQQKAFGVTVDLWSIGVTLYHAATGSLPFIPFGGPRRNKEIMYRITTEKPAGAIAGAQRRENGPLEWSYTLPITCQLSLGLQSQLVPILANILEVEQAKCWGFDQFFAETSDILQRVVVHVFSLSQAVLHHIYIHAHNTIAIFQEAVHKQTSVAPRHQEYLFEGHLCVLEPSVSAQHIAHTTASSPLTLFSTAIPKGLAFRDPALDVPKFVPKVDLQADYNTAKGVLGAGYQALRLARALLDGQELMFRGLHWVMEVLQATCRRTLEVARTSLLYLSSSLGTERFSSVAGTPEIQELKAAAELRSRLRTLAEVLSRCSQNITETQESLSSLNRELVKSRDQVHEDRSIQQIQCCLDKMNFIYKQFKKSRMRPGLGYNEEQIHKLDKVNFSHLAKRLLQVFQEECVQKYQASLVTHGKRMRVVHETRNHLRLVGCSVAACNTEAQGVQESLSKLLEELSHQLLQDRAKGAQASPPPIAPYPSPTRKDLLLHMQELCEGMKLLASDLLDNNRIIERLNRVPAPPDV

[11] = molecular target: T4, Inhibitor of nuclear factor kappa-B kinase subunit epsilon (Homo sapiens); conditions: at 1 µM
[12] = molecular target: T5, Serine/threonine-protein kinase Nek1 (Homo sapiens) (UniProt Q96PY6); conditions: at 0.1 µM
T5 sequence (whole entry): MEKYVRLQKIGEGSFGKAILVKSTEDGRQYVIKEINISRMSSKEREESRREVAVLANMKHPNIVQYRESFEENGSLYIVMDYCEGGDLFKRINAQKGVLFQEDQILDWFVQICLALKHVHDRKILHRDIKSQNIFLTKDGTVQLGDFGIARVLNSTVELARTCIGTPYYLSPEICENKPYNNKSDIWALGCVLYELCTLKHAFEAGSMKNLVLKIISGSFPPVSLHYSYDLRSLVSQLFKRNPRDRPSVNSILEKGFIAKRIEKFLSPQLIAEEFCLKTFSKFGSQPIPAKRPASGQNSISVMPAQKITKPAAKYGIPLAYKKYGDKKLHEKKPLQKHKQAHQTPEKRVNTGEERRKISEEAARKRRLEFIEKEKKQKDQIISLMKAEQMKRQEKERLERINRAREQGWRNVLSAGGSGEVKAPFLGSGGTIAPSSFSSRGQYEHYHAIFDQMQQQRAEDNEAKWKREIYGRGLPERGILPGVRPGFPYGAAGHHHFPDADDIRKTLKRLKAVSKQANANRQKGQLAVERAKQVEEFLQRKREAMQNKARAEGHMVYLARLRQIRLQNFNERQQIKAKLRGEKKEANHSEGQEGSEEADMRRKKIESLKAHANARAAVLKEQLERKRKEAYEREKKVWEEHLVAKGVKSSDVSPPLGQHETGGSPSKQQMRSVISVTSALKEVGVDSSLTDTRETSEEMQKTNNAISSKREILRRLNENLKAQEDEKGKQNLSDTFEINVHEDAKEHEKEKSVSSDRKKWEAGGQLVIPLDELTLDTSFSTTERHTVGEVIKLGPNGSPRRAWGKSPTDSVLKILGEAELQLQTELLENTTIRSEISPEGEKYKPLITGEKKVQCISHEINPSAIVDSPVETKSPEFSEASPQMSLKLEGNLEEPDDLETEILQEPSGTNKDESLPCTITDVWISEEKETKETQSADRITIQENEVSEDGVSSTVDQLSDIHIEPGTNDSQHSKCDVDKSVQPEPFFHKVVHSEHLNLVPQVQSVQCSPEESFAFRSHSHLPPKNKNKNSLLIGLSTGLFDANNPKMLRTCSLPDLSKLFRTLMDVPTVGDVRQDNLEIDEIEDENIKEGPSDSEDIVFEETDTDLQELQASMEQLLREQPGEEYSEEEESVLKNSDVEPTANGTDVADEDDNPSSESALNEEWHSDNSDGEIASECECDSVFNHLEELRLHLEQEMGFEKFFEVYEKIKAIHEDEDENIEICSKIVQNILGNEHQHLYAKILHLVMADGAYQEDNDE

[13] = molecular target: T5, Serine/threonine-protein kinase Nek1 (Homo sapiens); conditions: at 1 µM
[14] = molecular target: T6, Serine/threonine-protein kinase Nek2 (Homo sapiens) (UniProt P51955); conditions: at 0.1 µM
T6 sequence (whole entry): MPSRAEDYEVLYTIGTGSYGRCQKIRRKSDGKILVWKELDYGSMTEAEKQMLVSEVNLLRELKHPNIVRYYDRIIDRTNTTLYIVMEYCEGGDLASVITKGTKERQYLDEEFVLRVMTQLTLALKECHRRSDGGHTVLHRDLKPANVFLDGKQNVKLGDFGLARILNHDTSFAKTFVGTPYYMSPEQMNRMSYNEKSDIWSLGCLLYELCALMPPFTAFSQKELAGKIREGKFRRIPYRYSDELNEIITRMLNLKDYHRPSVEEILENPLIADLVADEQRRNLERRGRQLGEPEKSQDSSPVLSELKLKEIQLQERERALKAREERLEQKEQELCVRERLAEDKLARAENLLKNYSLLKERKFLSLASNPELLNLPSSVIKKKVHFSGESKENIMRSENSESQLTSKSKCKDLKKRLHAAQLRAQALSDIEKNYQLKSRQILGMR

[15] = molecular target: T6, Serine/threonine-protein kinase Nek2 (Homo sapiens); conditions: at 1 µM
[16] = molecular target: Serine/threonine-protein kinase Nek6 (Homo sapiens) (UniProt Q9HC98); conditions: at 0.1 µM
Chain of Serine/threonine-protein kinase Nek6 (Homo sapiens) (Q9HC98 whole entry): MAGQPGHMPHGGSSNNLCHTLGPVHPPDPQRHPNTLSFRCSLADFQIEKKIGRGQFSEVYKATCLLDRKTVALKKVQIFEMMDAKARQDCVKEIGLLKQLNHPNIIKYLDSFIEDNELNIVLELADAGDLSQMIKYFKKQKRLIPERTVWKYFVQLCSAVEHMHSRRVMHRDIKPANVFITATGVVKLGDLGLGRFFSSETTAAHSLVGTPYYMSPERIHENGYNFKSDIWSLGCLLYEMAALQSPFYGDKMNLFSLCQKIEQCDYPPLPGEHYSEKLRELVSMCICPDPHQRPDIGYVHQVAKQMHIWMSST

[17] = molecular target: Serine/threonine-protein kinase Nek6 (Homo sapiens) (UniProt Q9HC98); conditions: at 1 µM
[18] = molecular target: Serine/threonine-protein kinase Nek7 (Homo sapiens) (UniProt Q8TDX7); conditions: at 0.1 µM
Chain of Serine/threonine-protein kinase Nek7 (Homo sapiens) (Q8TDX7 whole entry, looked up): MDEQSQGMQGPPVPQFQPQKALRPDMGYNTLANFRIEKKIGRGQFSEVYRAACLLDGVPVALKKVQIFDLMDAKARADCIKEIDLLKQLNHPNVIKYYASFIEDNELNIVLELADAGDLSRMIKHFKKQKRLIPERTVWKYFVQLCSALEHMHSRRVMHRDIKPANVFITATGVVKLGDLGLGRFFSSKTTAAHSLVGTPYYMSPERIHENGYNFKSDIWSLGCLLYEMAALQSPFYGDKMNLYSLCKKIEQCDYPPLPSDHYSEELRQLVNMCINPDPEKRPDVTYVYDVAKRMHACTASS

[19] = molecular target: Serine/threonine-protein kinase Nek7 (Homo sapiens) (UniProt Q8TDX7); conditions: at 1 µM
[20] = molecular target: T7, Serine/threonine-protein kinase Nek9 (Homo sapiens) (UniProt Q8TD19); conditions: at 0.1 µM;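 further: reported value is the mean percent inhibition of NEK9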
T7 sequence (whole entry): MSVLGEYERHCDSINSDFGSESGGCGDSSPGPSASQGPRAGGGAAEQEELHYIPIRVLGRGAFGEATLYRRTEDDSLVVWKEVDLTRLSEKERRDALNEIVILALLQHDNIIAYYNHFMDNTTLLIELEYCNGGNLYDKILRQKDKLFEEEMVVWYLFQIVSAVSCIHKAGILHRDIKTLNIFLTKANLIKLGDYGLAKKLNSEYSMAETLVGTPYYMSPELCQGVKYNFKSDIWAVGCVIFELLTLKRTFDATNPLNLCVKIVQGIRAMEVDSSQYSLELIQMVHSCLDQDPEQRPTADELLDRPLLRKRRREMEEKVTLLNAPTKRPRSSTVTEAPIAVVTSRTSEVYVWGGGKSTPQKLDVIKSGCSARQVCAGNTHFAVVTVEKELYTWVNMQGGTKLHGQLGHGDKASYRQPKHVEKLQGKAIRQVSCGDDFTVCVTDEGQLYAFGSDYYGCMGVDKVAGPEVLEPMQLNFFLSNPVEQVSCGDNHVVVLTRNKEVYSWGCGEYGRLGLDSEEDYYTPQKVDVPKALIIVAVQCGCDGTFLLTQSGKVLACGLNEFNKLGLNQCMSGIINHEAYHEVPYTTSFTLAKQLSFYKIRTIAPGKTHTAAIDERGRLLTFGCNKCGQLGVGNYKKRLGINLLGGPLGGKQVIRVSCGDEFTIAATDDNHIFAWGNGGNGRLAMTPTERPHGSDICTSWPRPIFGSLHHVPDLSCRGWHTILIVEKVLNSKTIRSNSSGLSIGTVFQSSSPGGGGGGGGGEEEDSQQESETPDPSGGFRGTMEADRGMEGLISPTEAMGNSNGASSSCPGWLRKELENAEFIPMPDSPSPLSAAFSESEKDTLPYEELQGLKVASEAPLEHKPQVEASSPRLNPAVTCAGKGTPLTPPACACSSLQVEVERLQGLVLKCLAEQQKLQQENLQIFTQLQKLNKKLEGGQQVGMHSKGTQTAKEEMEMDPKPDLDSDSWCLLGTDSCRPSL

Chain of Sphingosine kinase 1 (Homo sapiens) (Q9NYA1 whole entry): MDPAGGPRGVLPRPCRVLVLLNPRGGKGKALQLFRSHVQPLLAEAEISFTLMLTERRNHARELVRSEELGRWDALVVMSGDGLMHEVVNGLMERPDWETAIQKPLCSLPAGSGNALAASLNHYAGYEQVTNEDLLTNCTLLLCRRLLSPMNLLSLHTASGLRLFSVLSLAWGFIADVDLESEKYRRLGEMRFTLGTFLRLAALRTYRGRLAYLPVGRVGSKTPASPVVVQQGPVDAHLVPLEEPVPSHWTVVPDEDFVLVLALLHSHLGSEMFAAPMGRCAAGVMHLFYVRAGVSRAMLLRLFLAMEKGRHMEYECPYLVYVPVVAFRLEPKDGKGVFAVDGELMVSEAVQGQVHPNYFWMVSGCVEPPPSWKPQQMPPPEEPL

Structure (SMILES)	inhibition [1]	inhibition [2]	inhibition [3]	inhibition [4]	inhibition [5]	inhibition [6]	inhibition [7]	inhibition [8]	inhibition [9]	inhibition [10]	inhibition [11]	inhibition [12]	inhibition [13]	inhibition [14]	inhibition [15]	inhibition [16]	inhibition [17]	inhibition [18]	inhibition [19]	inhibition [20]
O=C(O[C@H]1CN[C@H](C#Cc2cc3ncnc(Nc4ccc(OCc5cccc(F)c5)c(Cl)c4)c3s2)C1)N1CCOCC1	-2.17%	0.46%	-2.18%	4.85%	11.5%	6.35%	6.72%	8.43%	11.1%	8.36%	9.71%	3.33%	4.01%	6.18%	8.23%	1.15%	2.74%	4.68%	3.68%	5.79%
CN(C)CCNC(=O)Nc1ccc(N(C)c2ccnc(Nc3ccc(CS(C)(=O)=O)cc3)n2)cc1	-1.23%	-0.06%	2.33%	2.94%	0.31%	2.05%	0.39%	7.67%	1.94%	3.33%	6.21%	0.66%	2.81%	5.18%	-2.7%	3.4%	3.93%	3.07%	2.78%	0.16%
